Assay outcomes as filed in PubChem.
TROY signal inh: inhibitors of TROY-dependent NF-kB signaling; AID 1347056; Q293 LMP1-TROYcd NF-kB luciferase reporter, 4 h; inhibition, % at 10 µM; actives 0.98% (n = 360,000);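 active = compounds whose plate-normalised and pattern-corrected inhibition of the luciferase reporter signal at the single screening dose is 50% or more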
TWEAK Fn14 block: inhibitors of TWEAK-Fn14 interaction signaling | TWEAK-stimulated Fn14 reporter cells, luciferase luminescence, 8 h | inhibition, % at 10 µM | actives 2% (n = 360,000); in the data active = inhibition above about 50%
EWS-Fli block: EWS/Fli transcriptional activity inhibition | A673 NR0B1-luciferase reporter, viability-normalised | inhibition, % at 12.6 µM | actives 0.67% (n = 350,000) | AID 651661;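 active = mean inhibition of at least 50% after viability correction, with every replicate also passing that limit; inconclusive = mean reaches 50% but only one of two replicates passes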;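 also: firefly luciferase signal divided by Alamar Blue viability fluorescence both relative to DMSO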
KKLEB cytotox: reduces viability of KKLEB cystic fibrosis airway cells | AID 602141 | activity change (cytotoxicity), % at 5 µM | KKLEB CF airway cells viability, ATPlite luminescence, overnight; hits give low values; cells stimulated with P. aeruginosa culture filtrate | actives 0.36% (n = 360,000);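 active = corrected activity change at or below -50% at 5 µM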
LGR2 inh: Drosophila LGR2 receptor signaling inhibition; actives 0.35% (n = 380,000); inhibition, % at 9.99 µM; HEK293 LGR2, CRE-luciferase, bursicon-stimulated, 4 h;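 active = drop in luminescence signal, shown as inhibition above about 50% in the replicate tests, limit read from the data, passing the limit was not always enough; inconclusive = probably only some replicates passing the limit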;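 also: agonist challenge used bursicon conditioned medium at about half maximal strength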
CF NFkB inh: blocks PAF-induced NF-kB reporter in cystic fibrosis cells; KKLEB NF-kB-GFP reporter, GFP fluorescence overnight; inhibition, % at 5 µM; actives 0.86% (n = 360,000); AID 588850;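 active = at least 50% inhibition at 5 µM, scaled per plate between neutral and stimulator controls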;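 also: PAF is a Pseudomonas aeruginosa culture filtrate used as stimulus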
Of the large screens only hits and unclear results are named; the others gave an inactive call. The list is not random: actives were taken first. Their share in the collection is about 2.6%.

COc1ccc(OC)c(-c2cc(C(=O)Nc3sc4c(c3C#N)CCC(C)C4)c3ccccc3n2)c1 (stereo not given)	KKLEB cytotox -51.5 (no result: EWS-Fli block)
COC(=O)c1cc(NC(=O)CN(c2ccccc2OC)S(=O)(=O)c2ccccc2)ccc1Cl	TWEAK Fn14 block 53 (no result: EWS-Fli block)
COc1ccc(NC(=O)COc2ccc(Br)cc2)c(OC)c1	none
CCOC(=O)c1c2c(n(-c3ccc(OC)cc3)c1C)C(=O)C(=O)c1ccccc1-2	TROY signal inh 61, TWEAK Fn14 block 107, KKLEB cytotox -91, CF NFkB inh 82 (no result: EWS-Fli block, LGR2 inh)
CC(C)NC(=O)Nc1cccc2c1O[C@@H](CN(C)S(=O)(=O)c1cccs1)[C@@H](C)CN([C@@H](C)CO)C2=O	none (no result: TROY signal inh, TWEAK Fn14 block, KKLEB cytotox, CF NFkB inh)
O=C(N/N=C/c1ccc(O)cc1)c1[nH]c2ccc(Br)cc2c1-c1ccccc1	CF NFkB inh 57.6
CCOC(=O)c1sc(=NC(=O)c2ccc(Cl)s2)n(C)c1C	TROY signal inh 54
Cc1cccc(NC(=O)/C(C#N)=C\c2ccc(C(=O)O)cc2)c1	none
COc1ccc(N(C(=O)c2cccnc2)S(=O)(=O)c2ccc3c4c(cccc24)C(=O)N3C)cc1	TWEAK Fn14 block 64 (no result: EWS-Fli block)
Cc1ccc(C(=O)N2CCc3ccccc32)cc1C	none
COC(=O)c1ccc(/C=N/Nc2nc(C)c(C)s2)cc1	none (no result: LGR2 inh)
Cc1noc(C)c1S(=O)(=O)Nc1ccc2c(c1)C(=O)N([C@H](C)CO)C[C@@H](C)[C@@H](CN(C)Cc1ccc3c(c1)OCO3)OCCCC[C@@H](C)O2	none (no result: TROY signal inh, TWEAK Fn14 block, KKLEB cytotox, CF NFkB inh)
CCC1Nc2ncnc(N3CCCCC3)c2N(Cc2ccccc2)C1=O (stereo not given)	none
COc1cc(CNCCN2CCOCC2)ccc1OCc1ccc(Cl)cc1	none (no result: EWS-Fli block, LGR2 inh)
CO[C@@H]1CN(C)C(=O)c2cc(NC(C)=O)ccc2OC[C@@H](C)N(S(C)(=O)=O)C[C@H]1C	none (no result: TROY signal inh, TWEAK Fn14 block, KKLEB cytotox, CF NFkB inh)
CCOC(=O)c1c(C)nn(-c2ccc(NC(=O)c3c(C)noc3C)cc2)c1C	none
CCOc1ccc(C)cc1-n1nc2ccccc2n1	none (no result: EWS-Fli block, LGR2 inh)
CCCc1ccc(S(=O)(=O)N2CCN(C(C)C(=O)NC3CCCC3)CC2)cc1 (stereo not given)	none
O=C(Nc1cccc(C(=O)O)c1)Nc1ccc2c(c1)OCO2	EWS-Fli block 79, LGR2 inh 97
COc1ccc(NC(=O)N(C)C[C@H]2Oc3ccc(NC(=O)NC(C)C)cc3C(=O)N([C@@H](C)CO)C[C@H]2C)cc1	none (no result: TROY signal inh, TWEAK Fn14 block, KKLEB cytotox, CF NFkB inh)
O=NN(C(=O)NCc1cccnc1)C1CCCCC1	TROY signal inh 57.6
C[C@@H]1CCCCO[C@H](CN(C)C)[C@@H](C)CN([C@H](C)CO)C(=O)c2cc(NC(=O)CCCN(C)C)ccc2O1	none (no result: TROY signal inh, TWEAK Fn14 block, KKLEB cytotox, CF NFkB inh)
COc1ccc(CC2C(=O)NC(C)C(=O)N(C)C3Cc4ccc(cc4)Oc4cc(ccc4O)CC(C(=O)NC(C)C(=O)NC(C)C(=O)N2C)N(C)C3=O)cc1 (stereo not given)	TROY signal inh 84, TWEAK Fn14 block 101, EWS-Fli block 66, LGR2 inh 103, CF NFkB inh 88
N/C(=N/OC(=O)c1ccccc1Cl)c1ncc([N+](=O)[O-])s1	TWEAK Fn14 block 50 (no result: LGR2 inh)
Cc1ccc(CNC(=S)NC2CCC(C(C)(C)C)CC2)cc1 (stereo not given)	TROY signal inh 51 (no result: EWS-Fli block)
CCCNC(=O)COc1ccc(C=O)cc1	none (no result: TROY signal inh, TWEAK Fn14 block, KKLEB cytotox, LGR2 inh, CF NFkB inh)
CCOc1cc(/C=C/C(=O)c2ccc(C)cc2)ccc1OCC(=O)N(C)C	TWEAK Fn14 block 58.7, KKLEB cytotox -53.7
CC[n+]1ccccc1/C=C/c1ccc(N(C)C)cc1	none
O=C(Nc1nc2ccccc2[nH]1)c1ccccc1OC(F)F	TWEAK Fn14 block 64 (no result: EWS-Fli block)
Cc1noc(C)c1NC(=O)Nc1ccc2c(c1)C(=O)N([C@H](C)CO)C[C@@H](C)[C@@H](CN(C)C)OCCCC[C@@H](C)O2	none (no result: TROY signal inh, TWEAK Fn14 block, KKLEB cytotox, CF NFkB inh)
Cc1nc(N)sc1-c1csc(Nc2ncccn2)n1	TWEAK Fn14 block 50
O=C(Oc1c(-c2ccccc2)c(=O)n2c3c(cccc13)CC2)c1ccc(Cl)cc1	TROY signal inh 53
N#C[C@@H]1[C@H](c2ccccc2-c2cccc(F)c2)[C@@H](CO)N1S(=O)(=O)c1cccc(F)c1	none (no result: TROY signal inh, TWEAK Fn14 block, KKLEB cytotox, CF NFkB inh)
COC(=O)c1sc(NC(=O)c2cc(-c3ccccc3)nc3ccccc23)c(C#N)c1C	TROY signal inh 51.5 (no result: EWS-Fli block, LGR2 inh)
COc1ccccc1C(=O)Nc1cccc(NC(=O)c2ccccc2OC)n1	none
C#CCCc1ccccc1/C=[N+](/C)[O-]	TWEAK Fn14 block 51.1
Cc1ccc(C(=O)NCCc2ccccc2)cc1	TROY signal inh 67.1, TWEAK Fn14 block 97.3 (no result: EWS-Fli block, LGR2 inh)
COc1ccc(C2=Nn3c(nnc3-c3ccccc3Cl)SC2)cc1OC1CCCC1	TROY signal inh 53
CN1c2ccc(-c3cccc(C#N)c3)cc2[C@H]2[C@H](CCN2S(=O)(=O)c2cccc(F)c2)[C@H]1CO	none (no result: TROY signal inh, TWEAK Fn14 block, KKLEB cytotox, CF NFkB inh)
NC(=O)c1ccsc1NC(=O)c1ccc(S(=O)(=O)N2CCCc3ccccc32)cc1	TROY signal inh 61, TWEAK Fn14 block 92
O=C(Nc1nc2ccccc2s1)C1CCN(S(=O)(=O)c2cc([N+](=O)[O-])ccc2Cl)CC1	TWEAK Fn14 block 84
CC(=O)Nc1ccc(NC(=O)c2nc(S(=O)(=O)Cc3ccccc3)ncc2Cl)cc1	TWEAK Fn14 block 57.6, KKLEB cytotox -77.0, CF NFkB inh 96.4 (no result: EWS-Fli block)
CC(=O)N(C)C[C@H]1OCc2ccccc2-c2ccccc2C(=O)N([C@H](C)CO)C[C@H]1C	none (no result: TROY signal inh, TWEAK Fn14 block, KKLEB cytotox, CF NFkB inh)
CC(C)(O)C#Cc1ccc(N2C(c3ccsc3)=Cc3ccc(F)cc3C2c2c[nH]c3ccc(C#N)cc23)cc1 (stereo not given)	none (no result: KKLEB cytotox, CF NFkB inh)
C=CCSc1nc2ccccc2n1C(=O)/C=C/c1cc(OC)c(OC)c(OC)c1	TWEAK Fn14 block 57, EWS-Fli block 67, LGR2 inh 96, CF NFkB inh 91
Cc1cc(C(=O)Nc2ccc3c(c2)C(=O)N(C)[C@H]2CC[C@H](CC(=O)Nc4ccc(Cl)cc4)O[C@@H]2CO3)no1	none (no result: TROY signal inh, TWEAK Fn14 block, KKLEB cytotox, CF NFkB inh)
CNC(=O)COC(=O)c1c2c(nc3ccccc13)CCC2	none
CC(C)(c1ccccc1)c1ccc(OCC(O)CNC2CCN(Cc3ccccc3)CC2)cc1 (stereo not given)	LGR2 inh 104
Cc1ccc(OCC(=O)Nc2ccc(Cl)cc2)c(-n2nc3ccccc3n2)c1	KKLEB cytotox -70, CF NFkB inh 70 (no result: EWS-Fli block)
CCCCN1C=CC(=C2C(=O)c3ccccc3C2=O)C=C1	TROY signal inh 85.0, TWEAK Fn14 block 98.6, EWS-Fli block 79.9, KKLEB cytotox -72.4 (no result: LGR2 inh)
O=C(NCc1ccc2c(c1)OCO2)c1ccccc1Cl	none
O=C(N[C@@H]1CC[C@@H](CCNS(=O)(=O)c2cccc(Cl)c2)O[C@@H]1CO)c1ccncc1	none (no result: TROY signal inh, TWEAK Fn14 block, KKLEB cytotox, CF NFkB inh)
CCCC(=O)Nc1ccc2c(c1)C(=O)N(C)[C@@H]1CC[C@H](CC(=O)NCc3ccccc3F)O[C@H]1CO2	none (no result: TROY signal inh, TWEAK Fn14 block, KKLEB cytotox, CF NFkB inh)
N/C(=N\OC(=O)c1ccc([N+](=O)[O-])cc1Cl)c1ccccn1	TROY signal inh 67, TWEAK Fn14 block 94, EWS-Fli block 72, LGR2 inh 95
N/C(=N\OC(=O)c1cccc2ccccc12)c1ccccn1	none
C[C@@H]1CN([C@@H](C)CO)S(=O)(=O)c2ccc(C#CC3(O)CCCC3)cc2O[C@@H]1CN(C)C(=O)Cc1ccccc1	none (no result: TROY signal inh, TWEAK Fn14 block, KKLEB cytotox, CF NFkB inh)
O=C1/C(=C\c2cccnc2)CCc2ccccc21	TWEAK Fn14 block 92 (no result: TROY signal inh, EWS-Fli block, LGR2 inh)
COc1ccc(OC)c(Nc2c3ccccc3nc3ccccc23)c1	none
C[C@H]1CN([C@@H](C)CO)C(=O)Cc2cc(NC(=O)C3CCCCC3)ccc2O[C@@H]1CN(C)S(=O)(=O)c1ccc(Cl)cc1	none (no result: TROY signal inh, TWEAK Fn14 block, KKLEB cytotox, CF NFkB inh)
N#C/C(=N\Nc1cccc([N+](=O)[O-])c1)C(=O)c1ccc(Br)cc1	TWEAK Fn14 block 52, KKLEB cytotox -55, CF NFkB inh 51
O=C(CCn1c2c(c3ccccc31)CCCC2)NNC(=O)c1ccccc1Cl	TWEAK Fn14 block 64.6 (no result: EWS-Fli block)
